One experiment addresses Albumin (Bos taurus) (UniProt P02769). In words: compounds binding labelled BSA control protein – biochemical, small-molecule microarray, Alexa647 label, 635/667 nm fluorescence, artefact control for SMM control protein annotation, profiling panel (AID 1118).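 Also: score merges 667 nm emission intensity and signal-to-noise per printed compound spot.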 Particulars: BSA-A647 binding, fluorescence 635 nm, higher = more signal.
Experiment [1] is described as follows: probe aXIP binding to arrayed compounds – biochemical, NeuroSMM set, 635/667 nm fluorescence, primary screen (AID 1119).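 Also: probe is the protein aXip251-270 applied at 1 µg/mL to compound-printed slides; binding of probe to printed compounds measured as 667 nm fluorescence plus signal to noise.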 Particulars: small-molecule microarray, higher = more signal, called active from +8 up or from −8 down.
A short description of experiment [2]: probe aNOTCH3 binding on compound microarray – biochemical, small-molecule microarray, 635/667 nm fluorescence, primary screen (AID 1120).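 Also: probe is a biotin-tagged antibody raised against NOTCH3 rather than NOTCH3 protein; score merges spot fluorescence near 667 nm with spot signal to noise.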 Particulars: higher = more signal.
Experiment [3] is described as follows: probe aNOTCH2 binding on compound microarray – biochemical, small-molecule microarray, 635/667 nm fluorescence, primary screen (AID 1121).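 Also: score merges feature fluorescence read at 667 nm with its signal to noise.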 Particulars: higher = more signal.
Experiment [4] addresses Carbonic anhydrase 2 (Homo sapiens) (UniProt P00918). Put plainly: compounds binding carbonic anhydrase 2 – biochemical, small-molecule microarray, Alexa647-labelled CAII, profiling panel (AID 1122). The following applies: CAII-A647 binding fluorescence, higher = more signal.
Experiment [5] can be described thus: COS7 lysate on small-molecule microarray, probe aHis, 635 nm (AID 1123).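 Also: z-score combines 667nm fluorescence intensity with signal-to-noise per printed compound spot.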 Particulars: COS7 cell lysate, fluorescence, higher = more signal.
Experiment [6] in a line: probe aLAP1 signal on lysate-treated microarray – cell lysate, small-molecule microarray, COS7 lysate, primary screen (AID 1124).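 Also: lysate comes from COS7 cells expressing LAP1 and is applied at 0.3 µg/mL; score merges spot fluorescence near 667 nm with signal-to-noise over triplicate slides.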 The following applies: probe aLAP1, fluorescence, higher = more signal.
The subject of a further experiment is Sam68 (KHDRBS1). In words: compounds binding KHDRBS1 protein – biochemical, small-molecule microarray, 635 nm fluorescence, primary screen (AID 1125).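 Also: score merges 667 nm channel intensity with signal to noise over triplicate slides.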 The following applies: higher = more signal.
Experiment [7] concerns Chordin-like protein 2 (CHRDL2). In words: compounds binding chordin-like 2 – biochemical, small-molecule microarray, 635 nm fluorescence, primary screen (AID 1126).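 Also: printed compound slides probed with Chrdl2 protein at 4 µg/mL for 1 h at 4 C; score merges 667 nm emission intensity with signal to noise over three replicate slides.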 Particulars: fluorescence 635 nm, higher = more signal.
For experiment [8], the target named is Concanavalin-A (Canavalia ensiformis) (UniProt P02866). Put plainly: compounds binding concanavalin A lectin – biochemical, small-molecule microarray, Alexa647 label, 635 nm, artefact control for SMM control protein annotation, primary screen (AID 1127).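 Also: z combines 667 nm emission intensity with signal-to-noise across three replicate slides.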 The following applies: ConA-A647 binding fluorescence, higher = more signal.
Experiment [9] in a line: compounds binding Alexa647 anti-His antibody – biochemical, small-molecule microarray, 635 nm fluorescence, artefact control for SMM control protein annotation, primary screen (AID 1128).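 Also: score merges feature fluorescence with signal-to-noise for each printed compound spot.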 The following applies: higher = more signal.
The test system of experiment [10] is Human papillomavirus type 1a E7 protein (residues 1-88). In words: HPV1a E7 small-molecule binders, primary screen, biochemical, small-molecule microarray, residues 1-88, 635 nm (AID 1129). The following applies: small-molecule microarray binding, fluorescence 635 nm; higher = more signal.
Experiment [11] addresses Focal adhesion kinase 1 (Homo sapiens) (UniProt Q05397). Put plainly: PTK2 protein binding on printed compound slides – biochemical, small-molecule microarray, 635/667 nm fluorescence, BSA, DTT, primary screen (AID 1130).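 Also: composite of spot emission at 667 nm and signal to noise over triplicate slides.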 Particulars: 635 nm fluorescence, higher = more signal.
Experiment [12] relates to Fibrinogen (Alexa647-labelled). Put plainly: Alexa647-fibrinogen binding to printed small molecules – biochemical, small-molecule microarray, 635/667 nm fluorescence, artefact control for SMM control-protein annotation, profiling panel (AID 1131).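 Also: z-score merges 667 nm fluorescence with per-spot signal-to-noise over triplicate slides.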 The following applies: fibrinogen-A647 binding fluorescence, higher = more signal.
For experiment [13], the target named is Follistatin (Homo sapiens) (UniProt P19883). In words: FST protein binding to printed compounds – biochemical, small-molecule microarray, 635/667 nm fluorescence, primary screen (AID 1132). The following applies: 635 nm fluorescence, higher = more signal.
For experiment [14], the target named is Fibroblast growth factor 2 (Homo sapiens) (UniProt P09038). In words: basic fibroblast growth factor binding to printed compounds – biochemical, small-molecule microarray, 635/667 nm fluorescence, primary screen (AID 1133). Particulars: FGF2, fluorescence 635/667, higher = more signal.
Experiment [15] can be described thus: JC-1 mitochondrial potential readout, lung cancer cells – cell-based, A549, JC-1 fluorescence, basal, 24 h, 100 nL, profiling panel (AID 1138).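 Also: A549 lung adenocarcinoma cells under basal conditions with no added stimulus; test concentration not given here.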 The following applies: higher = more signal.
The test system of another experiment is Lefty1. Put plainly: Lefty1 protein binding to printed compounds – biochemical, small-molecule microarray, 635/667 nm fluorescence, primary screen (AID 1139). Particulars: fluorescence 635/667, higher = more signal.
Experiment [16] deals with wheat germ agglutinin (Triticum aestivum), Alexa647-labelled. In words: Alexa647-WGA lectin binding to printed small molecules – biochemical, small-molecule microarray, 635/667 nm fluorescence, artefact control for SMM control-protein annotation, profiling panel (AID 1140).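 Also: score merges 667 nm feature emission with signal to noise over triplicate slides.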 Particulars: WGA-A647 binding, 635 nm fluorescence, higher = more signal.
Experiment [17] has as its target Luciferin 4-monooxygenase (Photinus pyralis) (UniProt P08659). Put plainly: inhibition of purified Photinus pyralis luciferase – biochemical, luminescence, purified enzyme, 2006 set, primary screen (AID 1141).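 Also: cell-free assay with purified firefly luciferase at 100 ng per well in PBS; test concentration not given here.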 Particulars: purified firefly luciferase, SteadyGlo luminescence, 30 min; higher = more signal, called active from +8 up or from −8 down.

The source made the active and inactive calls.

Luciferin 4-monooxygenase (Photinus pyralis), sequence (P08659 whole entry, looked up): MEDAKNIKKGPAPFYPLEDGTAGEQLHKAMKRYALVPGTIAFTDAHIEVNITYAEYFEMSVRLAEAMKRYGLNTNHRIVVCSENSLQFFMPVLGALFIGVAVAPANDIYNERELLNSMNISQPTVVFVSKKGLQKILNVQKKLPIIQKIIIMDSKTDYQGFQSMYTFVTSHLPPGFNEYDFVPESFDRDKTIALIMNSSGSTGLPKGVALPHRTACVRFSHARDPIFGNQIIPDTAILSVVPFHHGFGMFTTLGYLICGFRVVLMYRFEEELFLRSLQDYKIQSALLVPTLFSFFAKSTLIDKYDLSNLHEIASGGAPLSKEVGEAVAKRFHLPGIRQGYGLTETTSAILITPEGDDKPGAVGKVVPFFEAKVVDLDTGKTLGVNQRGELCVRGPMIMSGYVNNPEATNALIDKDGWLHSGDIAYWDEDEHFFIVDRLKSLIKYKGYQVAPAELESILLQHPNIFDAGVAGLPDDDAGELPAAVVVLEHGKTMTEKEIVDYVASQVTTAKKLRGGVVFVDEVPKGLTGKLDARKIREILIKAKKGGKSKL
Follistatin (Homo sapiens), sequence (P19883 whole entry, looked up): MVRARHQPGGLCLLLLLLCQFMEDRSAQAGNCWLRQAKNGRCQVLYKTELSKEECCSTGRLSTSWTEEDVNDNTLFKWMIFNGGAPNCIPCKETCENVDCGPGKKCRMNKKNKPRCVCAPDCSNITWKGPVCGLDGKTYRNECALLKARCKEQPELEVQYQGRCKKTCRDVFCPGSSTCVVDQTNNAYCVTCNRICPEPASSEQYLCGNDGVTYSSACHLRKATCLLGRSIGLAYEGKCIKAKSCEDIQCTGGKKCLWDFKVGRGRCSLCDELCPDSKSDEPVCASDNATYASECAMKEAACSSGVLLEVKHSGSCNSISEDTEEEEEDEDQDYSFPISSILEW
Albumin (Bos taurus), sequence (P02769 whole entry, looked up): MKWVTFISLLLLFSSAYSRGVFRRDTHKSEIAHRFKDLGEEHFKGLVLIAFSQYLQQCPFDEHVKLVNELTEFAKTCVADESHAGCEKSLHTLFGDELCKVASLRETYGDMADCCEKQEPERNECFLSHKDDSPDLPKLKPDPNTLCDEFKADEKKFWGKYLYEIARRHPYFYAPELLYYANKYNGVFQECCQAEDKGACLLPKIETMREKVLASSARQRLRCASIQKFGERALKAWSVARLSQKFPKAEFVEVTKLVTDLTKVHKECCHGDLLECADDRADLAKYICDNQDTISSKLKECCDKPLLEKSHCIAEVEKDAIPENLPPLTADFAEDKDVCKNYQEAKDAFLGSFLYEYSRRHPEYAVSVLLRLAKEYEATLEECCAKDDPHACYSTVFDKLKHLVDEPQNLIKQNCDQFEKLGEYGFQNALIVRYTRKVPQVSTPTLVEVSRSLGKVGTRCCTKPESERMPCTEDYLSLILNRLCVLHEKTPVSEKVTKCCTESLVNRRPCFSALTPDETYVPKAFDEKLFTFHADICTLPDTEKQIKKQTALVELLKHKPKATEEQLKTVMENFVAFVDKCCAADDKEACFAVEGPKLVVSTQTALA
Focal adhesion kinase 1 (Homo sapiens), sequence (Q05397 whole entry, looked up): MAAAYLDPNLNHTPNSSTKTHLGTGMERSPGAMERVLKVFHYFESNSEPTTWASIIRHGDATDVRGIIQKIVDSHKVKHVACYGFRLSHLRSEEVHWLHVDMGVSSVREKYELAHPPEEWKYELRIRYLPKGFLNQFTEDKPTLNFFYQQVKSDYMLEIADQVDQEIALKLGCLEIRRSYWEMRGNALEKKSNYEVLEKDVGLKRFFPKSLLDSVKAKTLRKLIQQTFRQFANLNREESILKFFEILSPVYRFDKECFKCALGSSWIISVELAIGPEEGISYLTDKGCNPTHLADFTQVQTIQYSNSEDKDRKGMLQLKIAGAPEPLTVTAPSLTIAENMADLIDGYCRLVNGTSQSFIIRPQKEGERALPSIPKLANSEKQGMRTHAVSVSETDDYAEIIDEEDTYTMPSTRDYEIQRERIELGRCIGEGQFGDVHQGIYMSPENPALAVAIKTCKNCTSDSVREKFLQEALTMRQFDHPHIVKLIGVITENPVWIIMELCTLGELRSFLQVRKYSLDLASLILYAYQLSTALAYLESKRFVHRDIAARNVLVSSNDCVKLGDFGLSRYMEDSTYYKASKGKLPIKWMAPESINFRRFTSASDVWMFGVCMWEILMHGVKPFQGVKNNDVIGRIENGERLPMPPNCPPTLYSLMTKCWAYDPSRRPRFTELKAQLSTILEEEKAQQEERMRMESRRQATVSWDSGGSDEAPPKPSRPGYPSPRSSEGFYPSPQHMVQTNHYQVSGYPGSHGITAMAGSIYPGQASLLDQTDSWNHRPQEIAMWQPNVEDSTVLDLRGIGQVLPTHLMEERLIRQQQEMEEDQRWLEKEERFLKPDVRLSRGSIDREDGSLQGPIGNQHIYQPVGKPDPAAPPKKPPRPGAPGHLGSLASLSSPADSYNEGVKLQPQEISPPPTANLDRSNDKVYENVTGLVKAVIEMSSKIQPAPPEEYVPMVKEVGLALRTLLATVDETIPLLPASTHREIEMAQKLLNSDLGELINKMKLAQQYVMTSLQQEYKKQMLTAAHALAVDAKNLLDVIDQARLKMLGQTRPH
Fibroblast growth factor 2 (Homo sapiens), sequence (P09038 whole entry, looked up): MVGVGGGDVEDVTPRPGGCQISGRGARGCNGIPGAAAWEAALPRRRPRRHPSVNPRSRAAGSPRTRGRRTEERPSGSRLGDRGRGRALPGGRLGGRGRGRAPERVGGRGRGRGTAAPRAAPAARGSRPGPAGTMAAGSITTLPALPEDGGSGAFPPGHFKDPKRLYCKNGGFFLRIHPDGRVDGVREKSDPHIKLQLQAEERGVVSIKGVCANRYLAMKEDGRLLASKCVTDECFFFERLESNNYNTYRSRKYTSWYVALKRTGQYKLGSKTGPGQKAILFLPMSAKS
Concanavalin-A (Canavalia ensiformis), sequence (P02866 whole entry, looked up): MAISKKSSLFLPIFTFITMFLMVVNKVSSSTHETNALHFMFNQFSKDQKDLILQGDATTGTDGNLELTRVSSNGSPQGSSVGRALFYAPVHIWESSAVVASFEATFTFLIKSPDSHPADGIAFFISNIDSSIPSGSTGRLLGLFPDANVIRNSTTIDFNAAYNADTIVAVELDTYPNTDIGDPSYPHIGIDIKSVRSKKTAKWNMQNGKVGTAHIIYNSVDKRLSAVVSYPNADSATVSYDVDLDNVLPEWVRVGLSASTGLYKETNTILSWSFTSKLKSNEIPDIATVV

With `CC(C)[C@@H](OCc1ccccc1)[C@H](C)C=NO[C@H](C)c1cn([C@H](CO)Cc2ccccc2)nn1`, the composite z-score with Albumin (Bos taurus) was 0.0792; in experiment [2], -0.0362; in [3], -0.163; in [4], 0.0227; in experiment [5], 0.544; in [6], 0.294. Moreover, the composite z-score in the experiment on Sam68 (KHDRBS1) was 1.01; in [7], 0.779; in experiment [8], 0.392; in [9], 0.424; in experiment [10], 0.222; in [11], -0.238. For the same compound, the composite z-score was found to be 0.286 in [12]; 0.171 in experiment [13]; 0.446 in experiment [14]; 0.913 in the experiment on Lefty1; 0.106 in [16]. The composite Z-score in experiment [1] is 0.0599 (inactive). In addition, the z-score in [15] was 0.506; in experiment [17] it was -1.62 (inactive).
`CC(C)CON=C1C[C@@H](O)[C@@H](O)[C@@H]2[C@@H]3C(=O)N([C@@H](C)c4ccccc4)C(=O)[C@@H]3CC[C@H]12`: the composite z-score is 0.663 with Albumin (Bos taurus); 0.0297 in experiment [2]; -0.0959 in [3]; 0.378 in experiment [4]; 0.754 in [5]; -0.0211 in [6]. Also, the composite z-score stood at 1.29 in the experiment on Sam68 (KHDRBS1); 0.315 in experiment [7]; 1.07 in [8]; 0.728 in experiment [9]; 1.17 in experiment [10]; 0.657 in experiment [11]. The composite z-score in experiment [12] was determined as 0.951; in experiment [13] it was 0.755; in [14], 1.18; in the experiment with Lefty1 it was 1.4; in experiment [16], 0.122. In addition, the composite Z-score in experiment [1] was 0.0312 (inactive). The z-score in [15] was 1.24; in [17], 0.407 (inactive).
With `COC(=O)[C@H](C)NC(=O)CCC1CC(OC(=O)NCc2cccc3ccccc23)CC2(CCCC(COC(=O)NCCc3ccc(Cl)cc3)O2)O1` (stereo not given in full), the composite z-score was 0.147 in the experiment with Albumin (Bos taurus); -0.176 in experiment [2]; -0.0868 in experiment [3]; 0.535 in experiment [4]; 0.631 in experiment [5]; -0.422 in experiment [6]. The composite z-score in the experiment on Sam68 (KHDRBS1) was 1.23; in experiment [7], -0.0578; in experiment [8], 0.946; in experiment [9], 0.591; in [10] it was 1.06; in experiment [11] it was 0.178. For the same compound, the composite z-score in experiment [12] worked out at 0.228; in experiment [13], 0.225; in [14] it was 0.212; with Lefty1, 1.03; in experiment [16], 0.411. Also, in experiment [1], the composite Z-score is 0.108 (inactive). Besides, the z-score was 0.179 in [15] and 0.632 (inactive) in experiment [17].
Take `CCCCCN1CC=CC23O[C@@H]4C=CCOC(=O)[C@@H]4[C@H]2C(=O)N(CCCCCCO)[C@@H]3C1=O` (stereo not given in full): the composite z-score with Albumin (Bos taurus) is 0.798; in experiment [2] it was -0.306; in experiment [3] it was -0.0811; in experiment [4], 0.81; in [5], 0.629; in experiment [6], 0.902. Moreover, the composite z-score in the experiment with Sam68 (KHDRBS1) is -0.662; in experiment [7] it was -1.21; in experiment [8], -0.367; in [9], 0.309; in [10] it was -0.381; in experiment [11], -0.236. Moreover, the composite z-score in experiment [12] is -1.04; in [13], -2.23; in experiment [14], -1.49; in the experiment with Lefty1, -1.05; in experiment [16], -0.416. The composite Z-score in experiment [1] was 0.401 (inactive). In addition, the z-score in experiment [15] is 0.421; in [17], 0.294 (inactive).
